Our source for the outcome and AC50 values is PubChem BioAssay (EPA / NIEHS).

Assay [1] is described as follows: ACEA_ER_80hr: ACEA Biosciences xCELLigence Real-Time Cell Analysis on Estrogen Receptor Agonism for Proliferation (AID 2282667; active means hit-call score of the fitted dose curve at least 0.9, where 1 is the maximum). To be noted: T47D proliferation, impedance (xCELLigence), 80 h. Put shortly: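 Real-time electrical impedance tracked growth of the human breast line T47D, with the 80 h post-dosing value used. Dosing spanned eight 1:4 steps down from a 100 uM final top concentration, run in duplicate.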

Assay [2] in a line: ATG_CRE_CIS: Attagene CIS-FACTORIAL HepG2 Assay for human cAMP Responsive Element (CRE) binding protein 3 (AID 2282926). As to conditions: HepG2 CRE cis-reporter, Attagene multiplexed mRNA; actives raise or lower the signal. Put shortly: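 Assay format: transient reporter transfection of HepG2, 24 h treatment, total RNA isolation with DNase I step. Reporter abundance read by fluorescence after PCR and capillary separation; DMSO-normalised gain or loss fitting.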

The target of assay [3] is CCAAT/enhancer-binding protein beta (Homo sapiens) (UniProt P17676). The experiment in a line: ATG_C_EBP_CIS: Attagene CIS-FACTORIAL HepG2 Assay for human CCAAT/Enhancer Binding Protein (C/EBP) beta (AID 2282927). As to conditions: HepG2 Attagene cis-factorial transcription factor reporter; actives raise or lower the signal. Put shortly:
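HepG2 transiently transfected with multiplexed reporter units under cis-regulatory promoters reporting endogenous C/EBPb activity. After 24 h exposure, reporter mRNA assayed by RT-PCR, fluorescent labelling, HpaI digestion and capillary electrophoresis; bidirectional fitting versus DMSO.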

Assay [4] in a line: ATG_DR4_LXR_CIS: Attagene CIS-FACTORIAL HepG2 Assay for human Liver X Receptor (LXR), DR4 submotif (AID 2282929). To be noted: HepG2 Attagene DR4 cis-reporter, mRNA transcription; actives raise or lower the signal. Put shortly: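 HepG2, transient MRTU transfection, cis-element (DR4) promoter; 24 h compound exposure; total RNA → oligo(dT) RT → PCR → 6-FAM primer extension → HpaI cut → CE. Gain/loss vs DMSO, bidirectional fit.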

For assay [5], the target named is Aryl hydrocarbon receptor (Homo sapiens) (UniProt P35869). The experiment in a line: ATG_Ahr_CIS: Attagene CIS-FACTORIAL HepG2 Assay for human Aryl Hydrocarbon Receptor (Ahr) (AID 2282930). As to conditions: HepG2 AhR cis-factorial reporter transcription; actives raise or lower the signal. Put shortly:
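HepG2 cells transiently transfected with cis-element-driven multiplexed reporter units; endogenous AhR activity read as reporter mRNA 24 h after dosing, via RT-PCR, 6-FAM labelling, HpaI digestion and capillary electrophoresis. Bidirectional fit relative to DMSO.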

Assay [6] is described as follows: ATG_AP_1_CIS: Attagene CIS-FACTORIAL HepG2 Assay for human Activator Protein 1 (AP-1) (AID 2282931). As to conditions: HepG2 Attagene cis-factorial AP-1 reporter mRNA; actives raise or lower the signal. Summed up:
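Transient MRTU transfection of HepG2 → 24 h chemical treatment → RNA isolation, RT-PCR, 6-FAM labelling, HpaI digest → capillary electrophoresis. Fit: bidirectional, DMSO negative control.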

Assay [7] in a line: ATG_AP_2_CIS: Attagene CIS-FACTORIAL HepG2 Assay for human Activator Protein 2 (AP-2) (AID 2282932). As to conditions: HepG2 AP-2 cis-reporter, Attagene transcription factor profiling; actives raise or lower the signal. Put shortly:
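Read-out: fluorescent reporter mRNA via RT-PCR and capillary electrophoresis, 24 h post-dose in transiently transfected HepG2. Endogenous factors drive cis-promoter reporters; gain or loss of signal fitted bidirectionally against DMSO.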

A short description of assay [8]: ATG_BRE_CIS: Attagene CIS-FACTORIAL HepG2 Assay for human Bone Morphogenetic Protein (BMP) Response Element (BRE) (AID 2282933). As to conditions: HepG2 BMP response element reporter, Attagene transcription factor profiling; actives raise or lower the signal. Put shortly:
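Endogenous transcription factor activity read in transiently transfected HepG2 cells after 24 h chemical exposure. Bidirectional curve fitting against DMSO; readout is reporter transcript level by RT-PCR with capillary electrophoresis of labelled products.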

Assay [9] addresses Retinoic acid receptor alpha (Homo sapiens) (UniProt P10276). Nature of the assay: ATG_DR5_RAR_CIS: Attagene CIS-FACTORIAL HepG2 Assay for human Retinoic Acid Receptor Alpha (RARE), DR5 submotif (AID 2282934). As to conditions: HepG2 Attagene cis-factorial RARE DR5 reporter, mRNA; actives raise or lower the signal. Put shortly:
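HepG2 cells transiently transfected with multiplexed reporter units; DR5 cis-element drives reporter through endogenous transcription factors. After 24 h dosing, reporter mRNA quantified by RT-PCR, fluorescent labeling, HpaI digestion and capillary electrophoresis; bidirectional fitting versus DMSO.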

The target of assay [10] is Transcription factor E2F1 (Homo sapiens) (UniProt Q01094). Nature of the assay: ATG_E2F_CIS: Attagene CIS-FACTORIAL HepG2 Assay for human E2F Transcription Factor 1 (AID 2282935). To be noted: HepG2 Attagene cis-reporter, E2F reporter RNA transcripts; actives raise or lower the signal. Summed up:
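Transient MRTU transfection of HepG2; 24 h compound exposure; RNA → oligo(dT) RT → PCR → FAM label → HpaI cut → CE fluorescence. Gain/loss of signal fit against DMSO.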

Assay [11] can be described thus: ATG_E_Box_CIS: Attagene CIS-FACTORIAL HepG2 Assay for human Enhancer Box (E-box) (AID 2282936). To be noted: HepG2 E-box cis-reporter transcription, actives raise or lower the signal. Put shortly: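 Transiently transfected HepG2, endogenous TF-driven reporters, 24 h dosing. Readout: RT-PCR plus capillary electrophoresis of fluorescent reporter fragments. Gain or loss of signal fitted bidirectionally against DMSO baseline.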

Assay [12] is described as follows: ATG_M_61_CIS: Attagene CIS-FACTORIAL HepG2 Assay for M61 Transcription Factor (Internal Marker) (AID 2282937). As to conditions: HepG2 Attagene CIS-FACTORIAL M61 internal marker reporter; actives raise or lower the signal. Put shortly:
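Human liver HepG2, transient MRTU transfection (cis promoter elements), 24 h compound. Total RNA → oligo(dT) RT → PCR → FAM label → HpaI → CE. Internal background marker; bidirectional fitting, DMSO = baseline.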

Assay [13] is described as follows: ATG_EGR_CIS: Attagene CIS-FACTORIAL HepG2 Assay for human Early Growth Response 1 (EGR1) (AID 2282938). To be noted: HepG2 Attagene CIS-FACTORIAL EGR reporter mRNA; actives raise or lower the signal. Put shortly: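 Transient transfection of human HepG2 with multiple cis-regulated reporter units, chemical exposure 24 h, total RNA isolated. Reverse transcription, PCR, fluorescent labelling and capillary electrophoresis quantify reporter transcripts; activity fitted bidirectionally against DMSO.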

A short description of assay [14]: ATG_M_19_CIS: Attagene CIS-FACTORIAL HepG2 Assay for M19 Transcription Factor (Internal Marker) (AID 2282939). To be noted: HepG2 Attagene CIS-FACTORIAL M19 internal marker reporter; actives raise or lower the signal. Put shortly:
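Internal marker readout, fitted in both directions against DMSO, from HepG2 cells carrying transfected cis-element reporter constructs; RT-PCR and capillary electrophoresis of reporter mRNA after 24 h exposure.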

Assay [15] in a line: ATG_ERE_CIS: Attagene CIS-FACTORIAL HepG2 Assay for Estrogen Response Element (ERE) (AID 2282940). As to conditions: HepG2 ERE cis-reporter, Attagene RNA transcript; actives raise or lower the signal. Put shortly: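 After 24 h compound treatment, RNA from transfected HepG2 cells was reverse-transcribed, reporter cDNA PCR-amplified, FAM-labelled, HpaI-cut and resolved by capillary electrophoresis. ERE-driven cis reporter transcripts reflect endogenous factors; gain or loss scored against DMSO.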

The nature of assay [16]: ATG_Ets_CIS: Attagene CIS-FACTORIAL HepG2 Assay for human Erythroblast Transformation Specific (ETS) (AID 2282941). To be noted: HepG2 ETS cis-reporter transcription, actives raise or lower the signal. Put shortly: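 Bidirectional fit versus DMSO of reporter mRNA signal, detected by RT-PCR and capillary electrophoresis in HepG2 cells transiently transfected with cis-element reporters and dosed 24 h.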

For assay [17], the target named is Hepatocyte nuclear factor 3-beta (Homo sapiens) (UniProt Q9Y261). The experiment in a line: ATG_FoxA2_CIS: Attagene CIS-FACTORIAL HepG2 Assay for human Forkhead box A2 (FOXA2) (AID 2282942). To be noted: HepG2 cis-reporter transcription factor activity, 24 h; actives raise or lower the signal. Put shortly:
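Transient MRTU transfection of HepG2 liver cells; 24 h treatment; total RNA → oligo(dT) RT → PCR → FAM primer extension → HpaI cut → CE. Bidirectional fit vs DMSO.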

The nature of assay [18]: ATG_FoxO_CIS: Attagene CIS-FACTORIAL HepG2 Assay for human Forkhead box O (FoxO) (AID 2282943). To be noted: HepG2 Attagene cis-reporter, FoxO element, mRNA; actives raise or lower the signal. Put shortly:
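HepG2 cells transiently transfected with cis-element-driven reporter units report endogenous FoxO activity. After 24 h chemical exposure, reporter mRNA quantified by RT-PCR, fluorescent labeling, HpaI digestion and capillary electrophoresis; bidirectional fit versus DMSO.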

Assay [19] can be described thus: ATG_GATA_CIS: Attagene CIS-FACTORIAL HepG2 Assay for human GATA Binding Protein (AID 2282944). To be noted: HepG2 GATA cis-element reporter, Attagene multiplex mRNA; actives raise or lower the signal. Put shortly: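 Reporter transcripts from a GATA cis-regulated unit, among multiplexed reporters in transfected HepG2 cells, were measured by RT-PCR with capillary electrophoresis after 24 h dosing. Induction or loss scored relative to DMSO.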

Inconclusive results are not listed. Activity calls are given as the source filed them. How the source made its calls, unless noted: active means hit-call score of the fitted dose curve at least 0.9, where 1 is the maximum; inactive means score below 0.9.

Sequence of Transcription factor E2F1 (Homo sapiens) (Q01094 whole entry, looked up): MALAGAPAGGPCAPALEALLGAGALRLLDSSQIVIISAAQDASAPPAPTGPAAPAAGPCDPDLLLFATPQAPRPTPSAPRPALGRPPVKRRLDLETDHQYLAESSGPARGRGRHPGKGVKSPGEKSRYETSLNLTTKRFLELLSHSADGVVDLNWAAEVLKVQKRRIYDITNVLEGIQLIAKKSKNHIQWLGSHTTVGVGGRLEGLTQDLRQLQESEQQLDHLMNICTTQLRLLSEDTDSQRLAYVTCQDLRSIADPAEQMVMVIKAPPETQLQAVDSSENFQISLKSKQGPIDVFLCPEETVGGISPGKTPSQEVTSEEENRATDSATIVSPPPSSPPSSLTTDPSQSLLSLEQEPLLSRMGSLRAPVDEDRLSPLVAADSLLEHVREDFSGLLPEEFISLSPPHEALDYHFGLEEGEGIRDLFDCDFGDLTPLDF
Sequence of Aryl hydrocarbon receptor (Homo sapiens) (P35869 whole entry, looked up): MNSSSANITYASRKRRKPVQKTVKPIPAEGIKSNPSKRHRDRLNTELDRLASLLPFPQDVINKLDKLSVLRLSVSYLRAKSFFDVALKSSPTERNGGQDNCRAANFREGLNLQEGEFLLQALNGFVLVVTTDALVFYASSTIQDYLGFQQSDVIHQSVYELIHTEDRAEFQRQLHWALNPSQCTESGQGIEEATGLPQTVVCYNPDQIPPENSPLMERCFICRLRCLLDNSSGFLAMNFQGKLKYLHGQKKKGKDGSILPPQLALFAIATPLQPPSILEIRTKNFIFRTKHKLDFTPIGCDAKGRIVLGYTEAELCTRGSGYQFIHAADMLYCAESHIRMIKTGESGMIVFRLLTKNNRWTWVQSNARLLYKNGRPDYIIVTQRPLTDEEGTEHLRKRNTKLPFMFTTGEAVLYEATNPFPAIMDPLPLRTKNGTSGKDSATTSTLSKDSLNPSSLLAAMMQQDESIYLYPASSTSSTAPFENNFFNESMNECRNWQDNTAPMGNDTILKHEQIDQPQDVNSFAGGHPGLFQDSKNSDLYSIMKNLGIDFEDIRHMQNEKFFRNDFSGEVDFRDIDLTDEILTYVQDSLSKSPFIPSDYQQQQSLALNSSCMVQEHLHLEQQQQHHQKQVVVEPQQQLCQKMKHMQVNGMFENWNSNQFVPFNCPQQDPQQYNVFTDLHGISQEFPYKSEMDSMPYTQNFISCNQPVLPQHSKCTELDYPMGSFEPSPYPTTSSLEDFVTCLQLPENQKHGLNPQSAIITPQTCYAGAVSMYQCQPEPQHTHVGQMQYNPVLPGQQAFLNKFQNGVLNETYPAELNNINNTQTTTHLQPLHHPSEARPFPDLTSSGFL
Sequence of CCAAT/enhancer-binding protein beta (Homo sapiens) (P17676 whole entry, looked up): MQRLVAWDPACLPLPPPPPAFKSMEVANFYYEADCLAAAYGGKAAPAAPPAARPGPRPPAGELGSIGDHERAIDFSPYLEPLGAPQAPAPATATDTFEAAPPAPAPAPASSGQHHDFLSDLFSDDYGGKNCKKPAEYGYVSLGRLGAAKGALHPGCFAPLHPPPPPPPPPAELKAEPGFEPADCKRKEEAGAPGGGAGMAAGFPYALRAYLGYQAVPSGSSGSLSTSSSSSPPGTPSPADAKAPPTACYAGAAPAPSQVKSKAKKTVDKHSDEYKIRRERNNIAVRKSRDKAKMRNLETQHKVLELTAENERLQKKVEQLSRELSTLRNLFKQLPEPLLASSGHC
Sequence of Retinoic acid receptor alpha (Homo sapiens) (P10276 whole entry, looked up): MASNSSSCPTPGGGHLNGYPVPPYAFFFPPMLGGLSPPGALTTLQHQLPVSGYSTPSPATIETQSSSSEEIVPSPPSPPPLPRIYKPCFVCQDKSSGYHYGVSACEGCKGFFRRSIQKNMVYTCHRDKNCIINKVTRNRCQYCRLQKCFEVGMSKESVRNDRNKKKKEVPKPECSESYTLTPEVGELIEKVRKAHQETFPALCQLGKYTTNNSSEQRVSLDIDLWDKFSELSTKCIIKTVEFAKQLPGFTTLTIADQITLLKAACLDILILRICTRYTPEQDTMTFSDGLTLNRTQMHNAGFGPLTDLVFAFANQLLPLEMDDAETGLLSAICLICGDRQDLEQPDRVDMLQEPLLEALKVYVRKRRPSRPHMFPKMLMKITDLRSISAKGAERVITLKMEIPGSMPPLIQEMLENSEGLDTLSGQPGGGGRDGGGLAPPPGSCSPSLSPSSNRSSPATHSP
Sequence of Hepatocyte nuclear factor 3-beta (Homo sapiens) (Q9Y261 whole entry, looked up): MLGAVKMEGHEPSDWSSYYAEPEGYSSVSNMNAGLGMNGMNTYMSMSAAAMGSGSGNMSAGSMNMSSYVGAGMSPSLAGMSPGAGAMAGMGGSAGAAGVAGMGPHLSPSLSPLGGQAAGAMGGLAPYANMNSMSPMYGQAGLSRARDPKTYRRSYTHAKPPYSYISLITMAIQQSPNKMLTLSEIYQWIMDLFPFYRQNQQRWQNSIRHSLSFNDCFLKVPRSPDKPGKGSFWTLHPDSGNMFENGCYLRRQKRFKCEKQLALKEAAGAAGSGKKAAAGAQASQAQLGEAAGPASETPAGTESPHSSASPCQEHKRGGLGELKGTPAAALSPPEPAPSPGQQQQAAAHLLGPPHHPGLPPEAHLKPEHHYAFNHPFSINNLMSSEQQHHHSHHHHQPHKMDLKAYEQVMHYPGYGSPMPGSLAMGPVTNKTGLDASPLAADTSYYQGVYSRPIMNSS

In the case of `N#CCCOCCC#N`, the molecule was classed as inactive in [1], in assay [2], in assay [3], in assay [4], in [5] and in assay [6]. In addition, the molecule was classed as inactive in assay [7], in [8], in assay [9], in assay [10], in assay [11] and in assay [12]. Also, the molecule was called inactive in assay [13], in assay [14], in [15], in [16], in assay [17] and in assay [18]. The molecule was called inactive in assay [19].
For the molecule `O=C=NCc1cccc(CN=C=O)c1`, the outcome in assay [1], in [2], in [3], in assay [5], in assay [6] and in assay [7] was inactive. In addition, the molecule was classed as inactive in assay [8], in assay [9], in assay [10], in assay [11], in assay [12] and in [13]. Moreover, the molecule was classed as inactive in assay [14], in assay [15], in [16], in assay [17], in assay [18] and in assay [19].
For orientation: AC50 means the concentration at which the activity in the assay is half-maximal. As for `CC(C)(C)c1cc(CCC(=O)NCCCCCCNC(=O)CCc2cc(C(C)(C)C)c(O)c(C(C)(C)C)c2)cc(C(C)(C)C)c1O`, in assay [1], the concentration at half-maximal activity (AC50) is 50 µM (active). Further, the molecule was classed as inactive in assay [2], in [3], in assay [4], in [5], in assay [6] and in assay [7]. For the same molecule, the result in assay [8], in [9], in [10], in assay [11], in assay [12] and in [13] was inactive. Besides, the molecule was called inactive in assay [14], in assay [15], in [16], in assay [17], in [18] and in assay [19].
